Measured values reported in the supplement of paper PMC10338343.
± gives the standard deviation.

What follows are sequences tested on EfPiwi piRISC loaded with L1MC piRNA (26 nt) (assay: pre-steady-state target cleavage rate (min^-1); auxiliary factor: 500 nM Ephydatia muelleri Gtsf1; guide: L1MC piRNA 5'p-UAACUAAAUACUAUGCAAGCUGUAGG; MIWI and MILI are mouse PIWI proteins and EfPiwi is from a freshwater sponge; tags in brackets are library labels; higher = faster piRNA-guided slicing of the target).
Procedure: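 Cleave-'n-Seq: a library of target RNAs (target site in constant flanks) at […] was incubated with 1 nM active freshwater sponge Ephydatia fluviatilis Piwi piRISC (synthetic 5'-monophosphorylated piRNA guide) with or without 500 nM EmGtsf1 at 33 °C for 1 min to 16 h. Uncleaved targets were sequenced and the pooled three trials fitted to a burst-and-steady-state model to give the pre-steady-state cleavage rate (min^-1). Sequence is the target site only. Fits with R² ≤ 0 are excluded.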
With UCCUCCUACAGCUUGCAUAGUAUUUACGUUA the “pre-steady-state target cleavage rate” value was 0.00783 ± 0.0029.
With UCCUGGUACAGCUUGCAUAGUAUAAUGUUA the “pre-steady-state target cleavage rate” value was 0.00312 ± 0.0026.
UCCUGGAUGUCGAACGUUAGUAUGUUAGUUA was tested, and the “pre-steady-state target cleavage rate” value was less than 0.0001.
For UCCUGCUACAGCUUGCAUAGUAUUUAGCUUA, the “pre-steady-state target cleavage rate” value was 0.00522 ± 0.0019.
For UCCUGCACAGCUUGCAUAGUAUUUAGUUA, the “pre-steady-state target cleavage rate” value was 0.0745 ± 0.016.
In the case of UCCUGGAUGUUCUUGCAUAGUAUUUAGUUA, the “pre-steady-state target cleavage rate” value is reported as 0.173 ± 0.068.
With UCCUCCUACAGCUUGGUUAGUAUUUAGUAA the “pre-steady-state target cleavage rate” value was 0.00533 ± 0.0032.
With UCCUCCUACAGCUUGCUUAGUAAUUAGUUA the “pre-steady-state target cleavage rate” value was 0.0113 ± 0.0049.
With UCCUCCUACAGCUUGCAGAGUAUUUAGUUA the “pre-steady-state target cleavage rate” value was 0.0095 ± 0.0025.
For UCCUGCUAGAGCUUGCAAAGUAUUUAGUUA, the “pre-steady-state target cleavage rate” value was 0.00607 ± 0.0018.
With UCCUGGAACAGCUUGGAUAGUAUUUAGAAA the “pre-steady-state target cleavage rate” value was 0.00373 ± 0.0019.
UCCUGGAUGUCGAACCAUACUAAUUAGUUA was tested, and the “pre-steady-state target cleavage rate” value was less than 0.0001.
In the case of UCCUGGAACAGCUUGCAUAGUAUUUGAGUUA, the “pre-steady-state target cleavage rate” value is reported as 0.00552 ± 0.0019.
With UCCUGGAACAGCUUGCAUAGUAUUUAGAUA the “pre-steady-state target cleavage rate” value was 0.00437 ± 0.0016.
With UCCUGGAACAGCUUGCAUUGUAUUUAGAAA the “pre-steady-state target cleavage rate” value was 0.00376 ± 0.0021.
With UCCUCGAACAGCUUGCAUAGUAUUUAGUUA the “pre-steady-state target cleavage rate” value was 0.198 ± 0.038.
UCCUGGAUGUGCUUGCAUAGUAUUAAGUUA was tested, and the “pre-steady-state target cleavage rate” value was 0.00372 ± 0.0032.
With UCCUCCUUCAGCUUGCAUAGUAUUUUGUUA the “pre-steady-state target cleavage rate” value was 0.00463 ± 0.0027.
With UCCUGGAUCAGCUUGCAUAGUAAUUAGAAA the “pre-steady-state target cleavage rate” value was 0.00582 ± 0.0028.
For UCCUCCUACAGCUUGCAUAGUAAAAAGUUA, the “pre-steady-state target cleavage rate” value was 0.00301 ± 0.0021.
For UCCUGGAUGAGCUUGCAUAGUAUUUAAUUA, the “pre-steady-state target cleavage rate” value was 0.00294 ± 0.0025.
With UCCUGCUACAGCUUGCUUAGUAUUUAGAAA the “pre-steady-state target cleavage rate” value was 0.00409 ± 0.0022.
With UCCUCCAUCAGCUUGCAUAGUAUUUAGUAA the “pre-steady-state target cleavage rate” value was 0.00678 ± 0.003.
In the case of UCCUGCUACAGCUUGGAUAGUAUUUAGUAA, the “pre-steady-state target cleavage rate” value is reported as 0.00465 ± 0.0017.
For UCCUGCUACUAGCUUGCAUAGUAUUUAGUUA, the “pre-steady-state target cleavage rate” value was 0.00699 ± 0.0025.
For UCCUCGUACAGCUUGGAUAGUAUUUAGUUA, the “pre-steady-state target cleavage rate” value was 0.0441 ± 0.0092.
UCCUCCUACUGCUUGCAUAGUUUUUAGUUA was tested, and the “pre-steady-state target cleavage rate” value was 0.0079 ± 0.0028.
UCCUGGUACAGCUUGCAUAGUUUUUAGUAA was tested, and the “pre-steady-state target cleavage rate” value was 0.00728 ± 0.0027.
For UCCUGGAUCACCUUGCAAAGUAUUUAGUUA, the “pre-steady-state target cleavage rate” value was 0.00506 ± 0.0019.
For UCCUCCUACAGGUAGCAUAGUAUUUAGUUA, the “pre-steady-state target cleavage rate” value was 0.0265 ± 0.006.
UCCUGGUCAGCUUGCAUAGUAUUUAGUUA was tested, and the “pre-steady-state target cleavage rate” value was 0.14 ± 0.027.
With UCCUGGAUCAGCUUGCAUAGUAUCUUAGUUA the “pre-steady-state target cleavage rate” value was 0.0248 ± 0.0072.
With UCCUGCUACAGCUUGCAUAAUAUUUAGUUA the “pre-steady-state target cleavage rate” value was 0.00444 ± 0.0021.
With UCCUGGAUGUGCUUGCAUAGUAUGUAGUUA the “pre-steady-state target cleavage rate” value was 0.00399 ± 0.0022.
With UCCUCCUACAGCUUGCAUAGUAUCUUAGUUA the “pre-steady-state target cleavage rate” value was 0.0254 ± 0.011.
With UCCUGGAACAGCUUGCAUAGUAUCUUAGUUA the “pre-steady-state target cleavage rate” value was 0.0187 ± 0.0064.
For UCCUGAUACAGCUUGCAUAGUAUUUAGUUA, the “pre-steady-state target cleavage rate” value was 0.0427 ± 0.014.
For UCCUGGAAGAGCUUGCAUAGUUUUUAGUUA, the “pre-steady-state target cleavage rate” value was 0.00316 ± 0.003.
For UCCUCCUACAGCUUGGAUAGUAUUUACUUA, the “pre-steady-state target cleavage rate” value was 0.00254 ± 0.0019.
With UCCUGCUACAGCUUGCAUACUAUUUAGAAA the “pre-steady-state target cleavage rate” value was 0.00298 ± 0.0021.
